The values that follow come from PubChem BioAssay (Tox21).

Molecules are shown by their SMILES. Results filed as inconclusive are left out. The source made the active and inactive calls. Unless noted, calls follow the shape of the dose curve; as a rule, active = well fitted curve in the direction sought with a large enough effect in the repeat runs; inconclusive = weak or mixed curves; inactive = no such curve, though single readings can be large; an effect the other way counts as inactive or inconclusive.

A short description of assay [1]: qHTS assay to identify small molecule agonists of the peroxisome proliferator-activated receptor delta (PPARd) signaling pathway - cell viability counter screen (AID 743211). Also: nearly all actives have a fitted effect of over 55% in size. Also: potency is read from the fitted curve at half-maximal effect. In short, it runs like this: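 Luminescent ATP viability assay (CellTiter-Glo, 30 min RT) in UAS-bla HEK293H cells carrying the PPAR delta reporter construct, 3000 cells/well, after a 17 h compound treatment at 37 C.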

In assay [2] the target is Peroxisome proliferator-activated receptor delta (Homo sapiens) (UniProt Q03181). In words: qHTS assay to identify small molecule agonists of the peroxisome proliferator-activated receptor delta (PPARd) signaling pathway (AID 743212; calls by dose curve). The method, boiled down: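 Cells expressing a UAS-driven beta-lactamase reporter (PPARd-bla HEK293H) were given test compounds after a 5 h settle and kept at 37 C. Reporter activity was then measured as FRET fluorescence using LiveBLAzer B/G substrate.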
Chain of Peroxisome proliferator-activated receptor delta (Homo sapiens) (Q03181 whole entry, looked up): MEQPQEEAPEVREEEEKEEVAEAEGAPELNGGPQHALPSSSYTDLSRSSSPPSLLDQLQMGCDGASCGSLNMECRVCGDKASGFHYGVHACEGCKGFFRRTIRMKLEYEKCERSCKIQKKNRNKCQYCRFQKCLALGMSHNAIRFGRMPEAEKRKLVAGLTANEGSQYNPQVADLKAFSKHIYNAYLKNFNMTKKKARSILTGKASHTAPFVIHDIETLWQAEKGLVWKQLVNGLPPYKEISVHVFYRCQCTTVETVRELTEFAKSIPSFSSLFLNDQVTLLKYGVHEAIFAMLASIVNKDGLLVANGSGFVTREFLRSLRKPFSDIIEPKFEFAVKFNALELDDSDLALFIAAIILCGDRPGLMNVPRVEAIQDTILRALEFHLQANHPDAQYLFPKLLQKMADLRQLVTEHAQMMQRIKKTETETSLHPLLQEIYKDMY
A general note: Quantitative high-throughput screening tests each substance at several concentrations.

Assay [3] can be described thus: qHTS assay to identify small molecule antagonists of the peroxisome proliferator-activated receptor delta (PPARd) signaling pathway - cell viability counter screen (AID 743213). Also: nearly all actives have a fitted effect of over 50% in size. The method, boiled down:
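CellTiter-Glo was added to PPARd-bla HEK293H wells following 17 h compound treatment in the presence of 300 nM L165041. Luminescence was recorded after 30 min at room temperature.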

Assay [4] concerns the target Peroxisome proliferator-activated receptor delta (Homo sapiens) (UniProt Q03181). In words: qHTS assay to identify small molecule antagonists of the peroxisome proliferator-activated receptor delta (PPARd) signaling pathway (AID 743215; active = well fitted inhibition curve with a large enough effect in the signal ratio in the repeat runs, not every such curve was filed as active; the % refers to the signal ratio;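 also: cells stimulated with agonist L165041 at 300 nM final during compound exposure; series mostly up to about 62 µM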). The method, boiled down: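 Screen format: qHTS, antagonist mode. HEK293H PPARd-bla cells received compound and 300 nM L165041 (final), 17 h, 37 C. Beta-lactamase detected via FRET substrate fluorescence, 2 h, room temperature.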

Assay [5] deals with Bile acid receptor (Homo sapiens) (UniProt Q96RI1). In words: qHTS assay to identify small molecule agonists of the farnesoid-X-receptor (FXR) signaling pathway (AID 743220; active = well fitted activation curve with a large enough effect in the signal ratio in the repeat runs, not every such curve was filed as active; the % refers to the signal ratio). The method, boiled down: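 FXR-UAS-bla HEK 293T cells carrying a UAS-driven beta-lactamase reporter were plated for 5 h at 37C/5% CO2, then exposed to DMSO-dissolved Tox21 10K compounds for 16 h at 37C. A LiveBLAzer B/G FRET substrate was loaded for 2 h at room temperature before fluorescence reading.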
Chain of Bile acid receptor (Homo sapiens) (Q96RI1 whole entry, looked up): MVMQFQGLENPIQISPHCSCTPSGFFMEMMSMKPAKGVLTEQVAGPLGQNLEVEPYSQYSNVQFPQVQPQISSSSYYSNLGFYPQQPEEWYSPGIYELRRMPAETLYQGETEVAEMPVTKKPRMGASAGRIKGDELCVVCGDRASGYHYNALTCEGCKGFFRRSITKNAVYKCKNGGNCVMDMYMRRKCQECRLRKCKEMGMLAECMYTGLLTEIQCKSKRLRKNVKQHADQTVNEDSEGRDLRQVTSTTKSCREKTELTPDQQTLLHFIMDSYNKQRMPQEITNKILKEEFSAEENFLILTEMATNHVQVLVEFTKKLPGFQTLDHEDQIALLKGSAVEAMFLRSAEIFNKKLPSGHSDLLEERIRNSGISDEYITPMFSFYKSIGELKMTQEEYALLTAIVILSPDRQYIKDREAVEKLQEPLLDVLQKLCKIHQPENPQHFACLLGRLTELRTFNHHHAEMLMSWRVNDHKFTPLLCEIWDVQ

Assay [6] can be described thus: qHTS assay to identify small molecule antagonists of the farnesoid-X-receptor (FXR) signaling pathway - cell viability counter screen (AID 743221; active = well fitted cell-killing curve with a large enough effect in the repeat runs, not every such curve was filed as active; also: nearly all actives have a fitted effect of over 50% in size). The method, boiled down: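 In GeneBLAzer FXR-UAS-bla HEK 293T cells stimulated with 50 uM chenodeoxycholic acid (final), compounds acted for 16 h at 37 C. Viability was assessed afterwards by CellTiter-Glo luminescence.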

In assay [7] the target is Vitamin D3 receptor (Homo sapiens) (UniProt P11473). In words: qHTS assay to identify small molecule agonists of the vitamin D receptor (VDR) signaling pathway (AID 743222; calls by dose curve). In short, it runs like this:
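Using LiveBLAzer B/G FRET detection, agonism was scored in VDR-bla cells exposed overnight (16 h, 37C) to DMSO-dissolved compounds; substrate incubation was 2 h at room temperature.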

Assay [8] has the same target. In words: qHTS assay to identify small molecule antagonists of the vitamin D receptor (VDR) signaling pathway (AID 743223; active = well fitted inhibition curve with a large enough effect in the signal ratio in the repeat runs, not every such curve was filed as active; the % refers to the signal ratio). In short, it runs like this:
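Agonist 1alpha,25-dihydroxyvitamin D3 (3 nM in well) was added with each compound to VDR-bla cells preincubated 4 h. Cells stood 16 h at 37C, then FRET substrate 2 h at room temperature; fluorescence intensity recorded.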

Assay [9] is described as follows: qHTS assay to identify small molecule agonists of the NFkB signaling pathway - cell viability counter screen (AID 1159515; calls by dose curve; also: series mostly up to about 61 µM; nearly all actives have a fitted effect of over 55% in size). In short, it runs like this: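 Counter screen run alongside the NFkB-bla agonist assay: ME-180 reporter cells exposed to compounds for 5 hr, then lysed with CellTiter-Glo in the same wells. Luminescence, read after 30 min, reflects viable cells.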

A short description of assay [10]: qHTS assay to identify small molecule agonists of the endoplasmic reticulum stress response signaling pathway (AID 1159516; active = well fitted activation curve with a large enough effect in the signal ratio in the repeat runs, not every such curve was filed as active; the % refers to the signal ratio). In short, it runs like this:
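For this screen, HeLa cells stably carrying beta-lactamase under the ER stress response element received test compounds, positive controls or DMSO for 5 hr at 37 C; B/G FRET substrate was then added and dual-wavelength emission recorded.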

Assay [11] in a line: qHTS assay to identify small molecule agonists of the endoplasmic reticulum stress response signaling pathway - cell viability counter screen (AID 1159517; calls by dose curve; also: series mostly up to about 61 µM; nearly all actives have a fitted effect of over 50% in size). The method, boiled down: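 Cpd-treated ESRE-bla HeLa (5 hr, 37 C) → LiveBLAzer 2 hr RT → CellTiter-Glo 30 min RT → luminescence.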
The nature of assay [12]: qHTS assay to identify small molecule antagonists of the retinoid-related orphan receptor gamma (ROR-gamma) signaling pathway - cell viability counter screen (AID 1159520). Also: nearly all actives have a fitted effect of over 50% in size. Also: potency is read from the fitted curve at half-maximal effect. The method, boiled down: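 Tet-on ROR gamma CHO cells (1,000/well) were plated 4 hr, given compounds in DMSO for 2 hr at 37 C, then induced with 1 uM final doxycycline for 16 hr. Viability was read as ATP by CellTiter-Glo luminescence after 30 min.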

For assay [13], the target named is Nuclear receptor ROR-gamma (Homo sapiens) (UniProt P51449). In words: qHTS assay to identify small molecule antagonists of the retinoid-related orphan receptor gamma (ROR-gamma) signaling pathway (AID 1159521; also: nearly all actives have a fitted effect of over 50% in size; also: potency is read from the fitted curve at half-maximal effect). In short, it runs like this: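 CHO cells expressing RORγ under a TET-on promoter, luciferase under RORE control. Dox 1 uM final, 16 h; compounds added 2 h prior. Luminescence decrease measured.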

A short description of assay [14]: qHTS assay to identify small molecule agonists of the AP-1 signaling pathway - cell viability counter screen (AID 1159525; calls by dose curve; also: nearly all actives have a fitted effect of over 55% in size). In short, it runs like this: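 Each titration point was normalised to DMSO and tetra n-octyl ammonium bromide controls. The read was Cell Titer Glo luminescence after 30 min at RT, following 5 h compound exposure of ME-180 AP-1-bla cells at 37 °C.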

Assay [15] in a line: qHTS assay to identify small molecule agonists of the vitamin D receptor (VDR) signaling pathway - cell viability counter screen (AID 743224). In short, it runs like this: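 Counter screen for cytotoxicity: VDR-bla cells at 2,000 cells/well, 16 h compound exposure, then CellTiter-Glo luminescence after the beta-lactamase measurement.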
Assay [16] can be described thus: qHTS assay to identify small molecule antagonists of the vitamin D receptor (VDR) signaling pathway - cell viability counter screen (AID 743225). Also: nearly all actives have a fitted effect of over 50% in size. The method, boiled down:
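Luminescent cell viability (CellTiter-Glo) in VDR-bla HEK 293T cells after 16 h compound exposure at 37C in the presence of 3 nM final 1-alpha,25-dihydroxy vitamin D3.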

The nature of assay [17]: qHTS assay to identify small molecule agonists of the AP-1 signaling pathway (AID 1159526; calls by dose curve).
The target in assay [18] is Retinoic acid receptor RXR-alpha (Homo sapiens) (UniProt P19793). In words: qHTS assay to identify small molecule agonists of the RXR signaling pathway (AID 1159527; calls by dose curve; also: nearly all actives have a fitted effect of over 35% in size; also: potency is read from the fitted curve at half-maximal effect). In short, it runs like this:
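Beta-lactamase reporter assay, agonist format. Engineered HEK 293T line, charcoal-stripped FBS at 2%, overnight (16 hr) exposure, fluorescence at 460 and 530 nm after 405 nm excitation.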

A short description of assay [19]: qHTS assay to identify small molecule agonists of the farnesoid-X-receptor (FXR) signaling pathway - cell viability counter screen (AID 743218). Also: nearly all actives have a fitted effect of over 45% in size. The method, boiled down: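 Same-well cytotoxicity check on FXR-UAS-bla HEK 293T cells: 5 h attachment, 16 h compound at 37 C, CellTiter-Glo luminescence read at room temperature after 30 min.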
Assay [20] addresses Bile acid receptor (Homo sapiens) (UniProt Q96RI1). In words: qHTS assay to identify small molecule antagonists of the farnesoid-X-receptor (FXR) signaling pathway (AID 743217; active = well fitted inhibition curve with a large enough effect in the signal ratio in the repeat runs, not every such curve was filed as active; the % refers to the signal ratio). In short, it runs like this: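 Quantitative HTS, beta-lactamase reporter format: FXR-UAS-bla HEK 293T cells co-treated 16 h at 37 °C with compounds and 50 uM final chenodeoxycholic acid, then read by B/G FRET fluorescence.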

Chain of Vitamin D3 receptor (Homo sapiens) (P11473 whole entry, looked up): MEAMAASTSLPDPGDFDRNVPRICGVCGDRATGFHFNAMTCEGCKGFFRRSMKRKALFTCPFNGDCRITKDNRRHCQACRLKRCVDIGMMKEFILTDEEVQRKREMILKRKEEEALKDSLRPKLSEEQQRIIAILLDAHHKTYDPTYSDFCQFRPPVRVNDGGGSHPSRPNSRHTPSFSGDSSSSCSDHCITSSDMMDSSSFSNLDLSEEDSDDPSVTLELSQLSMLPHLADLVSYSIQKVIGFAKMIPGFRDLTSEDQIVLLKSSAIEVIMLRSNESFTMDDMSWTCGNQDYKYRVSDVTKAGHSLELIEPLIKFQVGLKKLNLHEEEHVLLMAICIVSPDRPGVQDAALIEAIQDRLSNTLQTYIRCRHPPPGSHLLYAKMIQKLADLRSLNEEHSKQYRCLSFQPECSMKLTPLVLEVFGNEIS
Chain of Retinoic acid receptor RXR-alpha (Homo sapiens) (P19793 whole entry, looked up): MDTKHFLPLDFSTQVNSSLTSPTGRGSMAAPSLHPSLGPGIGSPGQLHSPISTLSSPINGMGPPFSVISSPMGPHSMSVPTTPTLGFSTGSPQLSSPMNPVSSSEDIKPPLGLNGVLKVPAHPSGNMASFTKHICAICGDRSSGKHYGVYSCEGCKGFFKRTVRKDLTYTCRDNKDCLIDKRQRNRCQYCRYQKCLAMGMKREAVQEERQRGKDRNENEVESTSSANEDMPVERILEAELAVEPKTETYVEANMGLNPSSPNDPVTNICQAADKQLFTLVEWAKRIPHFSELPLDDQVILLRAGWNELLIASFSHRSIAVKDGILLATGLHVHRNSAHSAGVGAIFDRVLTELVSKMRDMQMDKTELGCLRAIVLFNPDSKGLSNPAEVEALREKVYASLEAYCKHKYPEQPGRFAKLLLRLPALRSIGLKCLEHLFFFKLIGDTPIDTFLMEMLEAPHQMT

In the case of `COc1cc(C(C)(C)C)c(O)c(C(C)(C)C)c1`, the Potency result in assay [1], in assay [3], in assay [6], in [8], in [9] and in [10] was “inactive” throughout. Further, the Potency entry in [12], in [13] and in assay [14] was “inactive” throughout. Also, the compound was classed as inactive in assay [2], in [4], in assay [5], in assay [7] and in assay [11].
Take `N=C(N=C(N)N)N1CCOCC1`: the Potency entry in assay [1], in assay [3], in assay [6], in [15], in [16] and in [9] was “inactive” in each case. Besides, the Potency result in [10], in assay [12], in [13], in assay [17] and in assay [18] was “inactive” each time. The call in assay [2], in [4], in assay [5] and in assay [11] was inactive.
Consider `CCC(C)N(C)C(=O)c1cc2ccccc2c(-c2ccccc2Cl)n1` (stereo unspecified), for which the Potency result in [1], in [3], in [19], in [6], in [15] and in assay [16] was “inactive” each time. Further, the Potency entry in assay [9], in [10], in assay [12], in [13] and in [17] was “inactive” each time. The result in assay [2] and in assay [11] was inactive.
In the case of `C=CC(=O)OCC(C)OCC(C)OCC(C)OC(=O)C=C` (stereo unspecified), the Potency in [1] was 49 µM (active); in assay [12], 21.7 µM (active); in assay [13], 30.6 µM (active). In addition, the Potency entry in [6], in assay [9], in [10] and in assay [14] was “inactive” each time. For the same compound, the compound was classed as inactive in assay [11].
`CCCCOC(=O)c1ccccc1C(=O)OCC(CC)CCCC` (stereo unspecified): the Potency entry in [1], in [3], in assay [19], in [6], in assay [15] and in [16] was “inactive” each time. In addition, the Potency result in assay [9], in assay [10], in assay [12], in [13] and in assay [14] was “inactive” each time. Besides, the compound was called inactive in assay [2], in assay [4], in assay [5], in assay [7] and in assay [11].
Consider `CCCCCCCCCO`, for which the Potency result in assay [1], in assay [3], in assay [15], in assay [16], in assay [9] and in assay [10] was “inactive” each time. Further, the Potency entry in assay [12], in assay [13] and in assay [14] was “inactive” throughout. Further, the call in assay [20], in assay [5], in [7] and in [11] was inactive.
With `CC(=O)c1c(C)c([N+](=O)[O-])c(C(C)(C)C)c([N+](=O)[O-])c1C`, the Potency entry in assay [1], in [3], in assay [19], in assay [6], in assay [15] and in [16] was “inactive” in each case. The Potency result in assay [9], in assay [10], in assay [12], in [13] and in [17] was “inactive” each time. Moreover, the compound was classed as inactive in assay [2], in assay [4], in [5], in assay [7] and in [11]. The Potency in assay [18] was 21.9 µM (active).
As for `CC1CCc2cc(F)cc3c(=O)c(C(=O)O)cn1c23` (stereo unspecified), the Potency result in [1], in assay [3], in assay [19], in assay [6], in [15] and in assay [16] was “inactive” throughout. Also, the Potency entry in assay [9], in [10], in assay [12], in assay [13] and in assay [14] was “inactive” throughout. Moreover, the outcome in assay [2], in [20], in assay [5] and in assay [11] was inactive.
On to `O=C(Cl)c1c(Cl)cccc1Cl`, for which the Potency result in [1], in [3], in [19], in assay [6], in assay [15] and in assay [16] was “inactive” each time. The Potency result in assay [9], in assay [10], in [12], in assay [13] and in [17] was “inactive” in each case. Further, the compound was classed as inactive in [2], in assay [4], in assay [7] and in [11].
